Sampled rows, rich in hits. Any-hit rate of the full collection: about 6.2%.
ATXN viability – reduces viability in counter-screen for ATXN expression inhibitors; AID 651635; Potency, µM (highest dose often 56.7 µM), actives largely listed as cytotoxic; S2 cells (HEK-293 line with an ATXN2-luciferase reporter) viability, CellTiter-Fluor protease fluorescence, 24 h; 400,000 compounds, 0.49% hits; further: nearly all actives have a fitted effect of over 40% in size
KB-3-1 cytotox – KB-3-1 parental cell cytotoxicity. KB-3-1 viability, CellTiter-Glo ATP luminescence, 72 h. Potency, µM (top dose mostly 46.1 µM), most hits filed as cytotoxic. 400,000 compounds, 1.4% hits. AID 1347075; further: on the % scale 0 is the no-effect control and ±100 the full control effect; nearly all actives have a fitted effect of over 60% in size
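KB-3-1 cells, DMEM (no phenol red) + 10% FBS; compound by pin transfer, 72 h, 37 °C. Readout: CellTiter-Glo luminescence after 10 min. Data normalized, curve-fitted.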
KB-V1 cytotox – kills drug-selected multidrug resistant KB-V1 cells | Potency, µM (titrated, usually from 46.1 µM), actives largely listed as cytotoxic | KB-V1 MDR cells viability, CellTiter-Glo, 72 h | 400,000 compounds, 3.4% hits; further: on the % scale 0 is the no-effect control and ±100 the full control effect; nearly all actives have a fitted effect of over 60% in size
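Compound-treated KB-V1 multidrug-resistant cells, 72 h, 37 degrees C; viability by CellTiter-Glo. Fitted qHTS curves give the values.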
HT1080-NT tox – kills 2HG-producing HT-1080-NT fibrosarcoma cells. HT-1080-NT fibrosarcoma viability, CellTiter-Glo ATP luminescence, 48 h. Potency, µM (series often up to 46.1 µM), for the others: top-dose activity, negative = less viability, usual class: cytotoxic. 360,000 compounds, 1.6% hits;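 further: NT is the 2HG producing partner of a matched IDH1 knockdown line; 0% = DMSO-treated cells and -100% = media-only wells without cells; nearly all actives have a fitted effect of over 55% in size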
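Compounds were tested in concentration-response format on HT-1080-NT cells for 48 hours at 37 degrees C. Cell viability came from CellTiter-Glo luminescence; curves were classified by r2, response magnitude and activity.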
ATXN2 expr inh – inhibitors of ATXN2 expression | HEK-293 ATXN2-luciferase reporter, luminescence, 24 h | Potency, µM (highest dose often 57 µM), inactives show at the top dose activity change, negative = inhibition, actives largely listed as inhibitors | 360,000 compounds, 0.72% hits | AID 1745845; further: on the % scale 0 is the no-effect control and ±100 the full control effect; nearly all actives have a fitted effect of over 55% in size
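qHTS (up to 57 uM final) was run with 24 h compound exposure of reporter cells at 37 °C. Each well was multiplexed: SteadyGlo luminescence measured ATXN2-luciferase expression after a fluorogenic Gly-Phe-AFC viability readout (25 uM final).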
HT1080 IDH1KD tx – kills HT-1080 cells with IDH1 knockdown | HT-1080 IDH1 knockdown viability, ATP luminescence, 48 h | Potency, µM (titrated, usually from 46.1 µM), inactives show top-dose activity, negative = toxicity, most hits filed as cytotoxic | 360,000 compounds, 2% hits | AID 686971;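 further: 0% = DMSO wells and -100% = cell-free medium wells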
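CellTiter-Glo luminescence after 48 h compound exposure at 37 degrees C of IDH1-knockdown HT-1080 cells in 5% FBS RPMI. %Activity scaled between DMSO wells and cell-free media wells, with curves fitted and assigned curve classes.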
Numbers without * were called inactive; i = inactive; ? = inconclusive; . = no result given. The call rests on the fitted dose curve; in most records, active means well fitted curve in the direction sought with a large enough effect; inconclusive means small, poorly fitted or top-dose-only effect, or another doubt; inactive means no such curve, though single readings can be large; an effect the other way counts as inactive or inconclusive. Potency means the concentration at half of the fitted maximal effect.

SMILES	ATXN viability	KB-3-1 cytotox	KB-V1 cytotox	HT1080-NT tox	ATXN2 expr inh	HT1080 IDH1KD tx
O=C(CCCOc1ccc(Cl)cc1Cl)N/N=C/c1ccccc1	i	i	?	-3.2%	8.0%	-4.1%
O=S1(=O)N=C(Oc2ccccc2F)c2ccccc21	.	i	i	.	.	.
CCCCC(=O)/C=C/n1c(=S)oc2ccccc21	?	?	?	10.3µM*	?	3.66µM*
COC(=O)c1cccc(NC(=O)C23CC4CC(C2)CC(n2cncn2)(C4)C3)c1	i	i	20.6µM*	-1.9%	6.8%	-0.5%
COc1ccc(C(=O)NC(=S)Nc2cccc(S(=O)(=O)N3CCOCC3)c2)cc1	i	5.8µM*	5.17µM*	14.6µM*	-28.0%	13µM*
COc1ccc(C(=O)NCc2ccc3c(c2)OCO3)cc1S(=O)(=O)NCc1ccc(Cl)cc1	?	i	i	-3.5%	-3.8%	-11.4%
CCOC(=O)N1CCC(N2CCN(S(=O)(=O)c3ccc4ccccc4c3)CC2)CC1	i	i	2.59µM*	-21.5%	-9.5%	-15.4%
CCC(C)[C@H](NC(=O)NCc1ccc(Cl)cc1)C(=O)O (stereo partly specified)	i	i	?	2.4%	.	-6.9%
COc1ccccc1CNc1nc(NCc2ccc3occc3c2)c2sccc2n1	?	i	i	16.4µM*	?	?
CC(/C=N/NC(=O)c1cc(-c2ccc(Cl)cc2)nc2ccccc12)=C\c1ccco1	?	1.03µM*	0.92µM*	?	1.5%	0.82µM*
Cc1sc2c3ccsc3ccc2[n+]1C	i	i	i	-5.9%	-15.2%	-21.1%
Cn1c2ccccc2c2cc(/C=N/NC(=O)c3ccccc3F)ccc21	i	i	i	?	0.0%	18.4µM*
O=C(Cc1ccccc1)NC(CSSCC(NC(=O)Cc1ccccc1)C(=O)O)C(=O)O (stereo unspecified)	i	i	i	0.0%	26.4%	6.9%
Cc1ccc(OCC(=O)N(C)CC(=O)Nc2ccccc2Cl)c([N+](=O)[O-])n1	i	i	18.4µM*	-2.2%	2.2%	-22.9%
CC1(C)OC2C(CO)OC(n3cnc4c(=S)nc(N)[nH]c43)C2O1 (stereo unspecified)	i	?	?	?	-9.8%	-6.7%
CN(CC(=O)Nc1ccccc1C(=O)N1CCCC1)S(=O)(=O)c1ccc(Cl)cc1	i	i	7.31µM*	7.9%	0.8%	-1.3%
COc1cccc2cc(C(=O)NCc3ccc(C)cc3)c(=O)oc12	i	i	i	5.4%	2.4%	16.0%
COc1cc(C(=O)NCc2ccccc2)ccc1OC(F)F	i	i	i	-4.5%	0.6%	-8.6%
CCCOc1ccc(F)cc1-c1cc(C(=O)NC(C)C)[nH]n1	i	i	i	10.5%	4.9%	0.0%
Cc1ccc([C@H]2C[C@@H](n3cc(-c4ccc(F)cc4)nn3)[C@H](O)CN2C(=O)C2CCCCC2)cc1	?	?	9.2µM*	1.2%	-2.3%	-2.8%
CCN(CC)S(=O)(=O)c1ccc(Oc2ccc(S(=O)(=O)N(CC)CC)cc2)cc1	i	?	2.31µM*	?	?	-29.4%
COc1ccccc1C(C[N+](=O)[O-])c1c[nH]c2ccccc12 (stereo unspecified)	?	?	?	14.6µM*	?	?
COc1ccccc1C1c2ccc3ccccc3c2Oc2ncn(CCCO)c(=N)c21 (stereo unspecified)	20µM*	i	i	20.6µM*	-30.2%	23.1µM*

Screens: PubChem BioAssay, National Center for Advancing Translational Sciences (NCATS)
